Measured values: PubChem BioAssay AID488864 (Broad Institute, 2010)
Measured potencies and affinities stand elsewhere. Calls of active or inactive are those of the source.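 The calls were made as follows: active = ATP signal reduced by compound, with fitted active dose under ten times the top valid tested dose; inactive = the rest, compounds that increase ATP levels included.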

Assay: INS-1E beta-cell viability without cytokines, dose response, cytotoxicity control for beta-cell cytokine protection project, CellTiter-Glo luminescence, dry powder (AID 488864)
Settings: INS-1E rat beta cells, 48 h, no cytokines; series mostly up to 26 µM

| Compound | outcome |
| --- | --- |
| COc1ccc(S(=O)(=O)Nc2cccc3c2O[C@@H](CN(C)S(=O)(=O)c2ccc(OC)cc2)[C@H](C)CN([C@@H](C)CO)C3=O)cc1 | inactive |
| COc1ccc(S(=O)(=O)N(C)C[C@@H]2Oc3ccc(NC(=O)Nc4cccc5ccccc45)cc3C(=O)N([C@@H](C)CO)C[C@H]2C)cc1 | inactive |
| C[C@@H]1CN([C@@H](C)CO)C(=O)c2cccc(NC(=O)Nc3ccc(F)cc3)c2O[C@H]1CN(C)S(=O)(=O)c1ccc(F)cc1 | inactive |
| COc1ccc(S(=O)(=O)N(C)C[C@@H]2Oc3c(NC(=O)Nc4cccc5ccccc45)cccc3C(=O)N([C@@H](C)CO)C[C@H]2C)cc1C | inactive |
| COc1ccc(S(=O)(=O)N(C)C[C@@H]2Oc3c(NS(=O)(=O)c4ccc(Cl)cc4)cccc3C(=O)N([C@@H](C)CO)C[C@H]2C)cc1 | inactive |
| COc1ccccc1S(=O)(=O)N(C)C[C@@H]1Oc2c(NC(=O)Nc3cccc4ccccc34)cccc2C(=O)N([C@@H](C)CO)C[C@H]1C | inactive |
| Cc1ccc(S(=O)(=O)N(C)C[C@@H]2Oc3c(NC(=O)Nc4cccc5ccccc45)cccc3C(=O)N([C@H](C)CO)C[C@H]2C)cc1 | inactive |
| Cc1ccc(S(=O)(=O)N(C)C[C@H]2Oc3c(NC(=O)Nc4cccc5ccccc45)cccc3C(=O)N([C@@H](C)CO)C[C@@H]2C)cc1 | inactive |
| COc1ccc(S(=O)(=O)N(C)C[C@@H]2Oc3c(NC(=O)c4ccncc4)cccc3C(=O)N([C@@H](C)CO)C[C@H]2C)cc1 | inactive |
| COc1ccc(S(=O)(=O)N(C)C[C@@H]2Oc3c(NC(=O)c4cnccn4)cccc3C(=O)N([C@@H](C)CO)C[C@H]2C)cc1 | inactive |
| C[C@@H]1CN([C@@H](C)CO)C(=O)c2cccc(NC(=O)Nc3cccc4ccccc34)c2O[C@H]1CN(C)C(=O)Nc1ccc(F)cc1 | inactive |
| C[C@@H]1CN([C@H](C)CO)C(=O)c2cccc(NC(=O)Nc3ccc(F)cc3)c2O[C@H]1CN(C)S(=O)(=O)c1ccc(Cl)cc1 | inactive |
| COc1ccc(S(=O)(=O)N(C)C[C@@H]2Oc3c(NC(=O)Nc4ccccc4)cccc3C(=O)N([C@H](C)CO)C[C@H]2C)cc1 | inactive |
| C[C@@H]1CN([C@@H](C)CO)C(=O)c2cccc(NC(=O)Nc3cccc4ccccc34)c2O[C@H]1CN(C)S(=O)(=O)c1ccc2ncsc2c1 | inactive |
| C[C@@H]1CN([C@@H](C)CO)C(=O)c2cccc(NC(=O)Nc3cccc4ccccc34)c2O[C@H]1CN(C)C(=O)Nc1ccccc1 | inactive |
| C[C@@H]1CN([C@@H](C)CO)C(=O)c2cccc(NC(=O)Nc3cccc4ccccc34)c2O[C@H]1CN(C)S(=O)(=O)c1ccc2c(c1)OCC2 | inactive |
| COc1ccc(S(=O)(=O)N(C)C[C@@H]2Oc3c(NC(=O)Nc4ccccc4)cccc3C(=O)N([C@@H](C)CO)C[C@H]2C)cc1 | inactive |
| COc1ccc(S(=O)(=O)N(C)C[C@@H]2Oc3c(NS(=O)(=O)c4ccc(F)cc4)cccc3C(=O)N([C@@H](C)CO)C[C@H]2C)cc1 | inactive |
| C[C@H]1CN([C@@H](C)CO)C(=O)c2cccc(NC(=O)NC3CCCCC3)c2O[C@@H]1CN(C)S(C)(=O)=O | inactive |
| COc1ccc(NC(=O)N(C)C[C@@H]2Oc3c(NC(=O)Nc4cccc5ccccc45)cccc3C(=O)N([C@@H](C)CO)C[C@H]2C)cc1 | inactive |
| C[C@@H]1CN([C@@H](C)CO)C(=O)c2cccc(NC(=O)Nc3cccc4ccccc34)c2O[C@H]1CN(C)S(=O)(=O)c1ccc(F)cc1 | inactive |
| C[C@@H]1CN([C@@H](C)CO)C(=O)c2cccc(NC(=O)Nc3ccc(F)cc3)c2O[C@H]1CN(C)S(=O)(=O)c1ccc(Cl)cc1 | inactive |
| C[C@@H]1CN([C@@H](C)CO)C(=O)c2cccc(NC(=O)Nc3cccc(Cl)c3Cl)c2O[C@H]1CN(C)S(=O)(=O)c1ccc2c(c1)OCCO2 | inactive |
| COc1ccc(S(=O)(=O)N(C)C[C@@H]2Oc3c(NC(=O)C4CCCCC4)cccc3C(=O)N([C@@H](C)CO)C[C@H]2C)cc1 | inactive |
| C[C@@H]1CN([C@@H](C)CO)C(=O)c2cccc(NC(=O)Nc3cccc4ccccc34)c2O[C@H]1CN(C)C(=O)Nc1ccc(C(F)(F)F)cc1 | inactive |
| COc1ccc(NC(=O)Nc2cccc3c2O[C@@H](CN(C)S(=O)(=O)c2ccc(OC)cc2)[C@H](C)CN([C@@H](C)CO)C3=O)cc1 | inactive |
| C[C@@H]1CN([C@@H](C)CO)C(=O)c2cccc(NC(=O)Nc3cccc4ccccc34)c2O[C@H]1CN(C)S(=O)(=O)c1cn(C)cn1 | inactive |
| Cc1ccc(S(=O)(=O)N(C)C[C@@H]2Oc3c(NC(=O)Nc4ccc(F)cc4)cccc3C(=O)N([C@H](C)CO)C[C@H]2C)cc1 | inactive |
